Reference: the supplement of paper PMC10981050
“And” between values parts separate entries of the source, which are not always exact repeats. Equal entries are not always repeated. Structures can show the parent of a compound that is named as a salt.

System: K562
Assay: cell viability relative to vehicle control; higher = less cytotoxic
Details: 10 µM; SRSF2 genotype: SRSF2 P95H/wt
Outline: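 CRISPR-edited mutant clones and isogenic wild-type clones from four leukaemia lines were screened against Selleck bioactive, kinase and epigenetic probe libraries, with identity-inconsistent compounds excluded. Each compound was acoustically dispensed at a single 10 µM dose into 384-well plates holding 2000 cells in 50 µL medium per well. After 48 h the supernatant was removed and CellTiter-Glo luminescence was read. Viability was expressed as percent of the on-plate vehicle control and analysed in Genedata Screener.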

SMILES	cell viability
O=C(Nc1cc(Cl)cc2c1[nH]c1cnccc12)c1cccnc1	89% and 95.7%
Cc1cc(-c2ccc(/N=N/c3ccc4c(S(=O)(=O)O)cc(S(=O)(=O)O)c(N)c4c3O)c(C)c2)ccc1/N=N/c1ccc2c(S(=O)(=O)O)cc(S(=O)(=O)O)c(N)c2c1O [Evans Blue]	66.2% and 64.2%
COc1cc(N2CCN(C)CC2)ccc1Nc1ncc2c(n1)N(C)c1ccccc1C(=O)N2	83.4% and 82.7%
COc1cc2c(cc1OC)-c1cc3ccc(OC)c(OC)c3c[n+]1CC2 [Palmatine chloride]	82.8% and 81.3%
C[C@H]1CO[C@@H]2Cn3cc(C(=O)NCc4ccc(F)cc4F)c(=O)c(O)c3C(=O)N12	84.6% and 81.9%
CN(C)CCc1c[nH]c2ccc(Cn3cncn3)cc12 [Rizatriptan Benzoate (Maxalt)]	86.7% and 84.6%
Cc1ccc(NC(=O)C2(c3ccc4c(c3)OC(F)(F)O4)CC2)nc1-c1cccc(C(=O)O)c1 [VX-809 (Lumacaftor)]	108% and 106%
C=CC(=O)Nc1cccc(Nc2nc(Nc3ccc(Oc4ccnc(C(=O)NC)c4)cc3)ncc2F)c1	87.5% and 95.6%
Cc1cc(Nc2ncc(Cl)c(Nc3ccccc3S(=O)(=O)C(C)C)n2)c(OC(C)C)cc1C1CCNCC1 [Ceritinib (LDK378)]	0.29% and 0.22%
C[C@@H](Oc1cc(-n2cnc3ccc(CN4CCN(C)CC4)cc32)sc1C(N)=O)c1ccccc1C(F)(F)F	31.9% and 32.9%
CC(C)c1onc(-c2c(Cl)cccc2Cl)c1COc1ccc(/C=C/c2cccc(C(=O)O)c2)c(Cl)c1	95.1% and 94.7%
C[C@@H]1O[C@@H](O[C@H]2[C@H](Oc3cc(O)c(C(=O)CCc4ccc(O)cc4)c(O)c3)O[C@H](CO)[C@@H](O)[C@@H]2O)[C@H](O)[C@H](O)[C@H]1O [Naringin Dihydrochalcone (Naringin DC)]	99.7% and 107%
CC(=O)[C@H]1CC[C@H]2[C@@H]3CCC4=CC(=O)CC[C@]4(C)[C@H]3CC[C@]12C [Progesterone (Prometrium)]	78% and 87.7%
CCOc1cc(C=O)ccc1OC(C)=O [Ethyl vanillin acetate]	103% and 99.2%
Clc1ccc(CSC(Cn2ccnc2)c2ccc(Cl)cc2Cl)cc1 (stereo not given) [Sulconazole Nitrate]	57.2% and 61.2%
Cc1[nH]c(/C=C2\C(=O)Nc3ccc(S(=O)(=O)Cc4c(Cl)cccc4Cl)cc32)c(C)c1C(=O)N1CCC[C@@H]1CN1CCCC1	0.5% and 0.24%
CN(C)CCCC1(c2ccc(F)cc2)OCc2cc(C#N)ccc21 (stereo not given) [Citalopram HBr]	98.3% and 92.9%
Cc1cc(Nc2cc(N)ncn2)c(=O)n2c1C(=O)NC21CCCCC1	89.2% and 85.2%
COc1ccc2c(c1O)-c1c(O)c(OC)cc3c1[C@H](C2)[N+](C)(C)CC3 [Magnoflorine]	97.9% and 97.3%
CN1CCN(c2ccc(Nc3cc(-c4cccc(-n5ccc6cc(C7CC7)cc(F)c6c5=O)c4CO)cn(C)c3=O)nc2)CC1	15.9% and 12.5%

SMILES	cell viability
Cc1cccc(C)c1N(CC(=O)Nc1ccc(-c2ncon2)cc1)C(=O)C1CCS(=O)(=O)CC1 [Amenamevir]	99.9% and 92.8%
O=C1C[C@@H]2[C@@H](CO)[C@H](O)C[C@@H]2O1 [Corey Lactone Diol]	110%
CC(=O)/N=c1/sc(S(N)(=O)=O)nn1C [Methazolamide]	109% and 102%
O=C(NCc1ccncc1)C12CC3CC(C1)CC(c1ccc(Cl)cc1)(C3)C2	73.1% and 84.6%
COc1cc2c(=O)c(-c3ccc(O)cc3)coc2cc1O[C@@H]1O[C@H](CO)[C@@H](O)[C@H](O)[C@H]1O [Glycitin]	98% and 97.4%
O=c1cc(-c2ccccc2)oc2c1ccc1ccccc12 [alpha-Naphthoflavone]	94.2% and 87.3%
CC(CN(C)C)Oc1nc(Nc2cc3cccc(Cl)c3cn2)cnc1C#N (stereo not given)	50.7% and 62.5%
C[C@@H](Oc1ccc2[nH]nc(/C=C/c3cnn(CCO)c3)c2c1)c1c(Cl)cncc1Cl	36.1% and 35.5%
C1=N/C2=N/c3ccc(OCCN4CCCC4)c(c3)COC/C=C/COCc3cccc(c3)C(=C1)N2 [Pacritinib (SB1518)]	3.78% and 2.31%
C[C@H]1C[C@H]2[C@@H]3CCC4=CC(=O)C=C[C@]4(C)[C@@]3(F)[C@@H](O)C[C@]2(C)[C@@]1(O)C(=O)CO [Betamethasone (Celestone)]	92.1% and 85.8%
OCCN(CCO)c1nc(N2CCCCC2)c2nc(N(CCO)CCO)nc(N3CCCCC3)c2n1 [Dipyridamole (Persantine)]	95.7% and 95.1%
CCOc1ccccc1OC(c1ccccc1)C1CNCCO1 (stereo not given) [Reboxetine mesylate]	94.5% and 93.4%
CC(C)n1nccc1-c1ncccc1COc1cccc(O)c1C=O [Voxelotor(GBT440, GTx011)]	97.7% and 98.4%
Cc1ccc(N(CC2=NCCN2)c2cccc(O)c2)cc1 [Phentolamine Mesylate]	93% and 101%
O=C(NO)c1cccc(C(=O)NCCc2ccccc2)c1	91% and 97.1%
O=c1ccn(C2OC(CO)C(O)C2O)c(=O)[nH]1 (stereo not given)	90.3% and 93.8%
CC1(C)S[C@@H]2[C@H](NC(=O)[C@H](N)c3ccccc3)C(=O)N2[C@H]1C(=O)OCOC(=O)[C@@H]1N2C(=O)C[C@H]2S(=O)(=O)C1(C)C [Sultamicillin]	100% and 98.8%
Cc1cc(OCCCS(C)(=O)=O)cc(C)c1-c1cccc(COc2ccc3c(c2)OC[C@H]3CC(=O)O)c1	92.7% and 94.6%
CCCC1O[C@@H]2C[C@H]3[C@@H]4CCC5=CC(=O)C=C[C@]5(C)[C@H]4[C@@H](O)C[C@]3(C)[C@]2(C(=O)CO)O1 (stereo not given in full) [Budesonide]	85.5% and 95.1%
CC(C)n1nc(-c2ccc(NC(=O)Nc3cc(C(F)(F)F)ccc3F)cc2)c2c(N)ncnc21	26.5% and 30.8%
